Screening results: PubChem BioAssay, National Center for Advancing Translational Sciences (NCATS)
VACV Venus inh – inhibitors of vaccinia virus (Venus reporter); Vaccinia virus Venus reporter expression, fluorescence; Potency, µM (series often up to 36.5 µM), without a hit: at the top dose activity change, negative = inhibition, most hits filed as inhibitors; hit rate 0.46% among 330,000; calls by dose curve; tested in A549 cells; also: nearly all actives have a fitted effect of over 30% in size
FMDV antiviral – foot and mouth disease virus antiviral activity | FMDV antiviral cell-based qHTS | Potency, µM (series often up to 57.9 µM), without a hit: at the top dose activity change, negative = inhibition, usual class: inhibitors | hit rate 1.2% among 410,000 | AID 1159524; calls by dose curve; tested in HEK293T cells; also: read-out not given here; nearly all actives have a fitted effect of over 45% in size
MARV entry inh – Marburg virus entry inhibition | Marburg virus pseudotyped entry inhibition, cell reporter | Potency, µM (doses to about 37.8 µM), inactives show top-dose activity change, negative = inhibition, usual class: inhibitors | hit rate 1.8% among 300,000 | AID 540276; calls by dose curve; tested in HEK293 cells
Lassa entry inh – blocks Lassa virus binding to or entry into cells | AID 540256 | Lassa virus pseudotype entry inhibition, cell reporter | hit rate 1.2% among 300,000 | Potency, µM (top dose mostly 37.9 µM), inactives show at the highest dose activity change, negative = inhibition, hits mostly inhibitors; calls by dose curve; tested in HEK293 cells; also: nearly all actives have a fitted effect of over 50% in size
VACV mCherry inh – inhibitors of vaccinia virus infection (mCherry reporter signal); hit rate 0.63% among 310,000; Potency, µM (top dose mostly 36.5 µM), for the others: at the top dose activity change, negative = inhibition, most hits filed as inhibitors; AID 720579; Vaccinia virus mCherry reporter infection, fluorescence; calls by dose curve; tested in A549 cells; also: nearly all actives have a fitted effect of over 35% in size
The depositor's hits bear a star; i = inactive; ? = inconclusive; · = no result shown; [ ] = another dose, or the depositor's remark. An excerpt weighted towards active compounds, which were near 3.2% of everything screened. % is scaled to controls: 0 for no effect and ±100 for the full control effect; potency is read from the fitted curve at half-maximal effect.

SMILES	VACV Venus inh	FMDV antiviral	MARV entry inh	Lassa entry inh	VACV mCherry inh
Cc1cccc(NC(=O)c2ccc(S(=O)(=O)N3CCC(C)CC3)cc2)n1	?	32µM*	?	2%	?
CCCC(=O)OCCNc1cc(Sc2nccn2C)c2nonc2c1[N+](=O)[O-]	-8%	35µM*	?	?	-23%
Cc1ccc(OCC(=O)Nc2cccc(C(=O)OCc3cc(=O)n4nc(C)sc4n3)c2)cc1	-5%[7.34 µM]	13µM*	·	?	-7%[7.34 µM]
C=C(C)COc1ccc(-c2nc(N)ncc2-c2ccc(OC)c(OC)c2)c(O)c1	-27%	-22%	13µM*	-2%[46.1 µM]	-11%
CCOC(=O)C1C(=O)NC(C(=O)OCC)(C(=O)OCC)C1CC (stereo not given)	3%	-12%	8%[46.1 µM]	3%[46.1 µM]	-1%
COc1ccc(S(=O)(=O)c2cn(C)c3cc(N4CCCC4)c(F)cc3c2=O)cc1	-17%	6%	·	9%[46.1 µM]	-2%
O=C(NCCc1ccccc1F)c1ccc2c(c1)OCCO2	-3%	2.8µM*	?	0.89µM*	-7%
CCc1nnc(NC(=O)c2ccc(S(=O)(=O)N3CCc4ccccc4C3)cc2)s1	-8%	-18%	29%	1%	-13%
CCOC(=O)c1ccc(NC(=O)c2cn(-c3ccccc3)nc2-c2ccc(C)cc2)cc1	-3%	-22%	·	13%[46.1 µM]	-8%
Oc1c(C(Nc2cccc(C(F)(F)F)c2)c2ccncc2)ccc2cccnc12 (stereo not given)	?	-16%	?	?	?
COc1cc2nc(CC(O)c3nc4cc(OC)c(OC)cc4[nH]3)[nH]c2cc1OC (stereo not given)	-22%	·	·	·	-3%
COc1cccc(Cn2nnc(C(=O)NCc3ccc(Cl)cc3Cl)c2N)c1	-9%	3%	?	-4%[46.1 µM]	-11%
CCC(=O)N(Cc1cccs1)[C@@H]1CCOC(C)(C)C1	·	·	-16%[46.1 µM]	·	·
Oc1c(C(Nc2nc3ccccc3s2)c2ccco2)ccc2cccnc12 (stereo not given)	?	26%	?	?	2.8µM*
COC(=O)c1ccc(Cn2cc(/C=C\[N+](=O)[O-])c3ccccc32)o1	-2%	40µM*	?	?	i
Cc1sc2ncnc(SCC(=O)N3c4ccccc4Sc4ccc(Cl)cc43)c2c1C	-7%	-20%	?	0%	-18%
O=S(=O)(c1ccc(S(=O)(=O)N2CCCC2)cc1)N1CCCCCC1	-1%	·	16%	-20%	-4%
Cn1c2c(c(=O)n(C)c1=O)[C@](NC(=O)c1cccs1)(C(F)(F)F)C(=O)N2	·	·	14%	·	·
COc1ccccc1N1CCN(C(=O)CCCN2C(=O)c3cccc4cccc(c34)C2=O)CC1	-27%	?	?	-15%	11µM*
CCN(c1ccccc1)S(=O)(=O)c1ccc(Cl)c(NC(=O)Nc2ccc(Cl)cc2C#N)c1	10µM*	0%	?	?	11µM*
COCCNC(=S)NC1CC2CCCC(C1)N2Cc1cccs1 (stereo not given)	-22%	·	?	-16%	-23%
Cc1ccc2c(c1)CN(CCNC(=O)c1ccc3nc(C)[nH]c3c1)CC(C)O2 (stereo not given)	-1%	-5%	·	·	-11%
O=C(Nc1cccc(F)c1)N1CC[C@@]2(CCCNC2)C1	·	-10%	·	·	·
COC(=O)c1ccc(NC(=O)C(=O)NCC(c2cccnc2)N2CCc3ccccc32)cc1 (stereo not given)	-12%	11µM*	·	-14%[46.1 µM]	-15%
c1ccc(Oc2ccc(Nc3ncc(-c4ccccc4)o3)cc2)cc1	·	·	·	0.25µM*	·
SMILES	VACV Venus inh	FMDV antiviral	MARV entry inh	Lassa entry inh	VACV mCherry inh
Cc1noc(C)c1COc1cccc(C(=O)Nc2ccc(Br)cc2F)c1	?	-26%	?	?	?
O=C(Nc1ccc(Br)cc1F)c1ccc2c(c1)OCCO2	-6%	-48%	6.3µM*	?	-8%
C=CS(=O)(=O)c1c2cc(OC)ccc2nc2ccc(OC)cc12	?	28µM*	?	?	?
CCOC(=O)Cc1csc(N/N=C/c2cccc([N+](=O)[O-])c2)n1	-18%	0%	-20%[46.1 µM]	-25%	-22%
COC(=O)[C@@]1(Cc2ccc(OC)cc2)[C@H]2c3cc(C(=O)N4CCCC4)n(CCc4ccc(OC)c(Br)c4)c3C[C@H]2CN1C(=O)c1ccccc1	-29%	-4%	·	·	?
COC(=O)C1=C(C)N(Cc2ccccc2)C(=S)NC1c1cccc(F)c1 (stereo not given)	·	·	48%[14.2 µM]	·	·
